Screening results deposited in PubChem by National Center for Advancing Translational Sciences (NCATS).
This is a sample that favours compounds with a hit; in the whole collection about 4% have one here.
D1 agonist: agonists of human D1 dopamine receptor | P21728 | HEK293 T-REx D1 cells, calcium flux, agonist mode | activation, % at 2 µM | 360,000 compounds, 1% hits; note: 0% is about no effect
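Agonism was scored from calcium flux recorded over 180 s (1 read/s) after pintool compound addition, following a 10-cycle baseline. Cells were inducible force-coupled HEK293 TREx D1, plated overnight at 30 C and loaded with no-wash calcium dye.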
GRP78 ERSR act: inducers of ER stress response in human glioma cells; 420,000 compounds, 0.02% hits; Potency, µM, inactives show at the top dose activation, usual class: activators; U87-MG GRP78 promoter luciferase reporter, 16 h; AID 602332; active = well fitted activation curve with a large enough effect; note: potency is the fitted concentration of half-maximal effect; series mostly up to about 76 µM; % of control where 0% means no effect; nearly all actives have a fitted effect of over 35% in size
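Stably transfected U87-MG glioma cells carrying a GRP78-based luciferase sensor; 16 h compound incubation. Luminescence end-point read 10 min after Bright-Glo addition at room temperature.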
D1 potentiator: potentiators of human D1 dopamine receptor; P21728; HEK293 TREx D1 cells, calcium flux, dopamine EC20 potentiation; potentiation, % at 10 µM; 360,000 compounds, 0.036% hits; AID 504651; in the data active = potentiation above about 30%; note: 0% is about no effect
TRHR PAM: allosteric enhancers of human TRH receptor; enhancement, % at 2 µM; TRHR cells, fluo-8 calcium fluorescence, EC20 TRH enhancement; P34981; AID 493056; 360,000 compounds, 0.66% hits; in the data active = enhancement above about 30%; note: 0% is about no effect
Target sequence (P34981 whole entry, looked up): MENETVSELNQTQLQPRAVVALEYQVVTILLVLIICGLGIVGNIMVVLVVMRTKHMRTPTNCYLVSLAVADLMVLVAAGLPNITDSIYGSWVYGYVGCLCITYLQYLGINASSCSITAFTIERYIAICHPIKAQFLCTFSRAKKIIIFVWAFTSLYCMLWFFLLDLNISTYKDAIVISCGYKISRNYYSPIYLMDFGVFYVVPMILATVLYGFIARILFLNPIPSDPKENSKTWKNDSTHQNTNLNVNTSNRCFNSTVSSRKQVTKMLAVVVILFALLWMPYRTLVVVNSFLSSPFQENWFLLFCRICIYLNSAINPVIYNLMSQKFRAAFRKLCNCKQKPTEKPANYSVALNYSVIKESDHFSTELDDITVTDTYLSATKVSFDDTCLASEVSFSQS
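Enhancer read-out: after compound pinning and an initial kinetic agonist-mode read, an EC20 of TRH (10 nM final) was injected and fluo-8 calcium signal (Ex 480/Em 530) followed at 1 s/cycle for 100 cycles in TRHR-expressing cells.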
D1 antagonist: blocks dopamine activation of the human D1 receptor; HEK293 TREx D1 cells, calcium flux, dopamine EC80; active compounds read low; activity change, negative = inhibition, % at 10 µM; 360,000 compounds, 3.2% hits; AID 504652; in the data active = activity change below about -30%; note: % is set by controls: 0 for no effect and ±100 for the full control effect
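Allosteric or orthosteric antagonism assessed as attenuation of the calcium response to EC80 dopamine, added 180 s after compound, in induced HEK293 Trex D1 cells loaded with no-wash calcium dye.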
TRHR agonist: agonists of human TRH receptor | P34981 | TRHR cells, calcium flux fluo-8, FDSS agonist mode | activation, % at 2 µM | 360,000 compounds, 0.18% hits; note: 0% is about no effect
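Agonist-mode FDSS calcium read (Ex 480/Em 530, 1 s cycles) in 1536-well TRHR cells with fluo-8 dye, after 10-cycle baseline and 23 nL compound addition; TRH at EC20 (10 nM final) added afterwards for the enhancer phase.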
An asterisk follows results filed as active; / = no result shown. Cut-off read from the data, not from the text of the source, unless noted: active = activation above about 30%; inactive = the rest.

SMILES | D1 agonist | GRP78 ERSR act | D1 potentiator | TRHR PAM | D1 antagonist | TRHR agonist
CCOc1ccc(OCC)c(NC(=O)c2ccc(-c3ccccc3)s2)c1 | 4 | / | -5 | 1 | -85* | 1
CCN(CC)CCCNc1cc(C)c(C#N)c2nc3ccccc3n12 | / | -4% | / | / | / | /
CCN(C(=O)c1ccccc1)c1ccc([N+](=O)[O-])cc1 | 1 | -2% | 1 | 6 | -4 | -1
O=C(COc1ccc2ccc(=O)oc2c1)NCCN1CCOCC1 | / | -5% | / | / | / | /
CC(C)c1ccc(/C=C2\SC(=S)N(CC(=O)NCCCN3CCOCC3)C2=O)cc1 | 10 | -2% | -4 | -2 | -35* | 0
Cc1c(NC(=S)NC(=O)c2sc3ccccc3c2Cl)cccc1C(=O)O | 0 | 2% | 14 | 5 | 9 | 0
COCCCNC(=O)c1ccc(NC(=O)N2CCCCc3ccccc32)cc1 | 2 | 0% | 0 | 6 | -17 | 0
CCCNC(=O)CN1CCN(S(=O)(=O)c2ccc(Br)s2)CC1 | 1 | 0% | -2 | 1 | 13 | 0
O=C(CSCc1ccccc1Cl)Nc1ccc2c(c1)OCCO2 | 1 | 9% | 2 | -3 | -36* | 0
CN1C(=O)C(=O)N(c2cccc(C(F)(F)F)c2)C1=O | / | 2% | / | / | / | /
Cc1nnc(NC2CCCCC2)[nH]c1=O | 3 | -5% | -2 | 3 | -3 | 1
Cc1ccc(/C=C/C(=O)N2CCN(c3ncccn3)CC2)o1 | 2 | -2% | -5 | 0 | -43* | 0
COc1cc2c(OC(C)=O)c3c(c(-c4ccc5c(c4)OCO5)c2cc1OC)C(=O)OC3 | 0 | -2% | -6 | 3 | -16 | 0
COc1ccc(N2CCN(C(=O)c3cccc(S(=O)(=O)N4CCOCC4)c3)CC2)cc1 | 3 | -5% | / | 4 | -6 | 0
COc1cccc(NC(=O)NC2(C(=O)N3CCC(O)CC3)CCCCC2)c1 | 1 | -5% | -9 | 4 | -4 | 1
COc1ccccc1COCC(O)CNCCc1ccc(C(F)(F)F)cc1 (configuration not stated) | 50* | -5% | -2 | -5 | -25 | 1
COc1cc(C(C(=O)NCC2CCCO2)N(C(=O)Cn2nnc3ccccc32)c2ccc(OC)c(OC)c2)ccc1O (configuration not stated) | 0 | -4% | -4 | 4 | -80* | 0
CC(C)(NC(=O)c1cc(Cl)c2ccccc2c1O)C(=O)O | 0 | 6% | 0 | 7 | -30* | 0
COc1cccc(C(=O)Nc2cccc(OCc3cc(=O)n4c5c(sc4n3)CCCC5)c2)c1 | 5 | 1% | 1 | 4 | -7 | 0
S=C(NCc1ccco1)N1CCN(c2nc(-c3ccccc3)cs2)CC1 | 0 | 1% | -7 | 30* | -6 | 0
O=C(c1ccc(-c2ccccc2)cc1)N1CCN(Cc2ccccn2)CC1 | 0 | 6% | -2 | -8 | -31* | 0
COc1ccc(C)cc1-n1nnnc1SCC(=O)Nc1cc(C)on1 | 3 | -5% | 7 | -2 | -51* | 0
COc1ccc(CN(C)c2ccc(S(=O)(=O)N3CCN(C)CC3)cc2[N+](=O)[O-])cc1OC | 23 | -4% | -11 | -3 | -46* | 1
Cc1c(C2=CCN(S(=O)(=O)c3ccc(CC(C)C)cc3)CC2)c2ccccc2n1CC(=O)N1CCCC1 | 38* | 0% | -1 | 5 | 24 | -2
O=c1[nH]cnc2scc(C3COc4ccccc4O3)c12 (configuration not stated) | 47* | 3% | -3 | 2 | -18 | -1
SMILES | D1 agonist | GRP78 ERSR act | D1 potentiator | TRHR PAM | D1 antagonist | TRHR agonist
Cc1nc(C(=O)O)nn1-c1ccc([N+](=O)[O-])cc1 | 2 | -4% | -2 | -3 | -1 | 0
COc1ccccc1CN1CCC(CNC(=O)c2cnn(-c3ccc(C)c(C)c3)c2C2CCN(C(=O)OC(C)(C)C)CC2)CC1 | 9 | -7% | 2 | -7 | 27 | 1
Cc1ccc(C(=O)n2cnc3ccccc32)cc1C | 1 | 0% | -6 | 2 | -17 | 0
NS(=O)(=O)c1ccc(CCNC(=O)C2CCCN2S(=O)(=O)c2cccc3nsnc23)cc1 (configuration not stated) | 1 | -7% | -3 | 32* | -13 | 0
O=C(c1ccc([N+](=O)[O-])cc1)N1CCSC1c1ccc(Br)cc1 (configuration not stated) | 2 | -5% | -11 | 0 | -23 | 0
CCOC(=O)N1CCN(C(=O)c2cc3cc(Br)ccc3oc2=O)CC1 | 0 | -3% | 4 | 41* | -1 | 0
CCc1ccccc1NC(=O)CSc1ncc2c(n1)-c1cc(Cl)ccc1N(Cc1ccccc1)S2(=O)=O | 1 | -4% | 1 | -2 | -50* | 1
CSc1ccc(CCNC(=O)c2csc3c2CCCCC3)cc1 | 12 | 1% | -1 | -2 | -38* | 1
O=C(O)c1ccc(N/N=C/c2ccc(-c3cccc(Cl)c3)o2)cc1 | 1 | 7% | 16 | -1 | -3 | 0
O=S(=O)(c1ccc2ccccc2c1)N1CCCCCC1 | 1 | -3% | 1 | 31* | -17 | -1
Cc1cnc(C(=O)OCC(=O)c2ccc(C3CCCCC3)cc2)cn1 | 7 | 1% | -2 | 7 | -31* | -1
CCCN1C(=O)c2[nH]nc(-c3ccc(OC)cc3)c2C1c1ccccn1 (configuration not stated) | 4 | -2% | 1 | -3 | -13 | -1
CC(Sc1nc(N)cc(=O)[nH]1)C(=O)Nc1nc2c(s1)CCCC2 (configuration not stated) | 3 | -4% | -7 | -10 | -41* | 0
Cc1ccc(C)c(NC(=O)CCC(=O)NNC(=O)COc2cc(C)ccc2C)c1 | 0 | 1% | -7 | 6 | -38* | -1
Cc1noc(C)c1CSCC(=O)N(C)CC(=O)Nc1ccccc1Cl | 3 | -3% | 6 | -2 | 2 | 0
COc1ccc(NC(=S)NCCc2ccc(S(N)(=O)=O)cc2)c(OC)c1 | -3 | 0% | 10 | 1 | -18 | 0
COc1cccc(OCC(=O)NNC(=O)Cc2cccs2)c1 | 1 | -3% | -2 | -1 | 7 | 0
Cc1ccccc1CS(=O)(=O)CCC(=O)NCCN1CCN(c2cccc(Cl)c2)CC1 | 11 | -3% | -7 | 4 | -32* | -1
Cc1ccc(C)c(OCc2cc(C(=O)NC3CCN(Cc4ccccc4)CC3)no2)c1 | 15 | -2% | -8 | 7 | -11 | 2
COc1nsnc1N1CCOCC1 | 1 | 1% | 3 | -2 | 10 | -2
CC(=O)c1cccc(OCC(O)CNCCc2ccc(Cl)cc2)c1 (configuration not stated) | 26 | 0% | -1 | 2 | -6 | 1
CCOC(=O)C1CCN(Cc2ccc(O)c3ncccc23)CC1 | 0 | -1% | -1 | 11 | -42* | 0
Cc1cccc(C(=O)NC2=NC(c3ccc(Cl)cc3)CC(=O)N2)c1 (configuration not stated) | 4 | -1% | 3 | 0 | 2 | 0
O=C(CSc1nncc(=O)[nH]1)NCc1ccccc1 | 0 | -2% | -10 | -6 | 12 | 0
